Screening data from PubChem BioAssay.
A selection: hits, their analogues and other compounds. The true share with any hit is near 3.5%.
MITF inh = MITF inhibitors, primary screen, biochemical, AlphaScreen, human. actives 0.91% (n = 650,000). Microphthalmia-associated transcription factor (Homo sapiens), O75030. AlphaScreen MITF homodimerization, bead proximity signal. inhibition, % at 2.6 µM; in the data active = inhibition above about 50%;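 also: 0% = vehicle wells with protein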
Target sequence (O75030 whole entry, looked up): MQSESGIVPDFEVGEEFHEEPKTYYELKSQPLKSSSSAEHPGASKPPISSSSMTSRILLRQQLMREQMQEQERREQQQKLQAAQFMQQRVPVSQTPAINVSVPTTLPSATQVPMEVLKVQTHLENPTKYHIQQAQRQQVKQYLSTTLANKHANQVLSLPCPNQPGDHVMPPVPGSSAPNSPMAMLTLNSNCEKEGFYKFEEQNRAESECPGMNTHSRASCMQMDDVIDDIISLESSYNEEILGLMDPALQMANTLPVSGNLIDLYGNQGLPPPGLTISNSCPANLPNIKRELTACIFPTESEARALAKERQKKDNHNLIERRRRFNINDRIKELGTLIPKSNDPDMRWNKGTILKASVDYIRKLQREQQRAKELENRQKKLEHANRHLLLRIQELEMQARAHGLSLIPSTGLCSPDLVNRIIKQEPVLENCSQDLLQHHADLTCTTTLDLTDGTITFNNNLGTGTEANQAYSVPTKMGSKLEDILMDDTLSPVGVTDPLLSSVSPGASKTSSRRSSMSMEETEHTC
FBW7 act = FBW7 E3 ligase activators, primary screen, biochemical, AlphaScreen, human | AlphaScreen FBW7–phospho-cyclin E peptide binding, activator screen | normalized activity (activation), % at 26.1 µM | actives 0.13% (n = 650,000) | AID 1259310, 2017; in the data active = normalized activity above about 1.9%;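 also: purified mutant Fbw7 with reduced substrate affinity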
TEAD-YAP inh = TEAD-YAP interaction inhibition, primary screen, TEAD-YAP interaction inhibitor project, luminescence, HEK-TIYL cells. TEAD-Gal4/YAP UAS-luciferase luminescence. inhibition, % at 9.12 µM. actives 1.4% (n = 640,000); in the data active = inhibition above about 32%;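 also: 0% = median of test compound wells and 100% = reference inhibitor wells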
GPR151 ag = activators of human GPR151, primary screen, cell-based, PathHunter beta-arrestin, luminescence; G-protein coupled receptor 151 (Homo sapiens), Q8TDV0; PathHunter beta-arrestin GPR151 cells; activation, % at 11.2 µM; actives 1% (n = 650,000); AID 1508602, 2020; in the data active = activation above about 4.9%;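 also: 0% = median of compound wells and 100% = cells with positive control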
GPR151 confirm = GPR151 activators, triplicate retest, confirmation, cell-based, PathHunter beta-arrestin, luminescence. activation, % at 11.2 µM. GPR151 PathHunter beta-arrestin cells, 90 min; % of EA-reagent control over plate median. shares compounds with GPR151 ag. 6,700 tested, under 10 active;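 active = mean percent activation across replicates above the confirmation screen cutoff of 4.91%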
GPR119 counter = GPR119 activators in beta-arrestin cells, counter-screen for GPR151 activator project, cell-based, PathHunter beta-arrestin, luminescence, triplicate; shares compounds with GPR151 ag; 90 min; 0 = compound-well median, 100 = enzyme-acceptor control; activation, % at 11.2 µM; actives 0.3% (n = 6,700); AID 1508611, 2020;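 active = mean percent activation in the counterscreen above 29.09%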;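 also: counterscreen on off-target GPR119 to flag nonselective hits from the GPR151 activator screen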
Numbers without * were called inactive; . = no result shown; ! = a repeat was not active.

SMILES	MITF inh	FBW7 act	TEAD-YAP inh	GPR151 ag	GPR151 confirm	GPR119 counter
COc1cccc(N2C(=O)CC(N3CCN(c4ccccn4)CC3)C2=O)c1 (centres undefined)	2.8	0.1	0.2	5.1*	-0.3	-6.4
CCOc1ccc2nc(NC(=O)CCCC(=O)O)sc2c1	-12.0	-0.2	13.1	-0.5	.	.
COc1ccc(NC(=O)/C(C#N)=C/c2ccc(-c3ccccc3C(=O)O)o2)cc1	-8.7	0.0	-4.8	-0.7	.	.
Cc1cc(/C=C2\C(=O)NC(=O)N(C)C2=O)c(C)n1-c1sc2c(c1C#N)CCCC2	-0.4	-0.8	-7.9	0.3	.	.
COc1ccc(S(=O)(=O)N2CCCCC2)cc1[N+](=O)[O-]	4.9	0.0	4.3	5.0*	0.0	-2.6
COc1ccc(C#C[C@@H]2C=C[C@H](OC(C)=O)[C@@H](COC(C)=O)O2)cc1	-8.2	0.1	.	9.3*!	0.8	-4.8
C=CCOC(=O)C1=C(C)NC(SCC(=O)Nc2cccc(Cl)c2)=C(C#N)C1c1ccc(O)c(OC)c1 (centres undefined)	-1.0	0.3	2.6	0.4	.	.
O=C1C(=O)N(CCCN2CCOCC2)C(c2cccnc2)/C1=C(/O)c1ccc(Br)cc1 (centres undefined)	2.9	0.1	11.8	9.1*	-1.2	-13.1
COc1cc(Nc2n[nH]c(C)c2[N+](=O)[O-])c(OC)cc1Cl	10.4	-0.2	2.0	-0.1	.	.
CCOC(=O)C1CCN(c2c(NCc3ccc(N(C)C)cc3)c(=O)c2=O)CC1	5.3	0.0	0.9	0.9	.	.
COc1ccc(OC)c(CN2CCN(Cc3ccc(OC)cc3OC)CC2)c1	29.8	-0.9	-3.1	-0.3	.	.
COc1ccc(-c2cnc3ccc(NC4CCOCC4)nn23)cc1OC	-8.9	-0.2	2.4	0.6	.	.
N#C/C(=C\Nc1ccccc1F)c1nc(-c2cc3cc([N+](=O)[O-])ccc3oc2=O)cs1	2.3	0.2	0.2	11.1*	0.2	9.9
CCOc1ccc(N2CC(NC(=O)NCc3ccccn3)CC2=O)cc1 (centres undefined)	6.2	0.0	-8.8	0.1	.	.
COC(=O)c1ccc(NC(=O)CSc2nnc3[nH]c(=O)ccn23)cc1	2.1	0.0	13.6	6.3*	-1.3	-0.9
CCn1cc(C(=O)Nc2ccc(OC)cc2)c(=O)c2ccc(C)nc21	11.3	-0.1	1.4	-1.2	.	.
O=C(NCc1ccco1)c1ccc2c(c1)NC(=O)C(N1CCCCC1)S2 (centres undefined)	4.9	-0.1	15.4	0.5	.	.
COc1cccc(CNC(=O)Nc2ccc(-c3cn[nH]c3)cc2N(C)CCN(C)C)c1	28.8	0.6	-1.9	0.7	.	.
CC(C)c1ccc(/C=N/Nc2nncc(=O)[nH]2)cc1	17.1	-0.6	-43.6	5.6*	0.0	-12.0
CCc1ccc(-n2c(SCc3cc(=O)n4c(C)cccc4n3)nc3[nH]ncc3c2=O)cc1	0.7	0.0	-6.7	5.8*	0.6	10.9
COc1ccc(NC(=O)NCc2noc3ccccc23)c(OC)c1	-6.0	-0.2	2.9	0.9	.	.
CC(=O)N1CCC(C(=O)Nc2ccc(N3CCOCC3)cc2)CC1	2.8	-0.1	-11.2	-0.7	.	.
CC(=O)Nc1ccccc1C(=O)OCc1cccc(Br)c1	-2.7	-0.2	-20.8	0.1	.	.
COc1cc(NC(=O)CSc2nnnn2C)cc(OC)c1	-2.9	0.0	6.3	5.1*	-0.2	-2.6
CC(=O)c1ccc(NC(=O)Nc2ccc(CC(=O)O)cc2)cc1	-3.3	0.1	-3.2	6.6*	0.4	8.7
SMILES	MITF inh	FBW7 act	TEAD-YAP inh	GPR151 ag	GPR151 confirm	GPR119 counter
COc1cc2c(c(OC)c1OC)-c1c(cc3c(c1OC)OCO3)CC(C)C(C)C2 (centres undefined)	-2.1	-0.1	-3.0	-0.2	.	.
Cc1cc(Cl)c(OCCCN2CCOCC2)c(Br)c1	27.8	0.0	-7.2	-0.8	.	.
Cc1ccc(NC(=O)CC(C)(C)C)cc1Cl	-2.2	0.1	-5.8	5.2*	-0.3	5.1
CCn1c(SCC(=O)c2cccs2)nc2c1c(=O)n(C)c(=O)n2C	-3.4	-0.1	-3.0	5.3*	0.3	-0.8
CC(=O)c1ccc(NC(=O)c2cccc(NC(=O)c3ccccc3Cl)c2)cc1	2.4	0.0	-36.3	0.6	.	.
O=C(c1c(-c2ccccc2)oc2ccc(O)cc12)N1CCCCC1	-6.2	0.1	-3.5	4.9*	-0.7	-7.3
N#C/C(=C\c1ccc(-c2ccccc2C(=O)O)o1)C(=O)Nc1ccccc1	-2.8	-0.2	-29.5	8.2*	-0.6	0.4
O=C(O)c1ccc(CN2CCN(c3ccc([N+](=O)[O-])cc3)CC2)cc1	-6.8	0.0	14.5	-0.4	.	.
O=C(NCc1cccnc1)c1nn2c(C(F)(F)F)cc(-c3ccccc3)nc2c1Br	-6.5	-0.3	-2.7	0.5	.	.
O=C(Nc1cccc(C(F)(F)F)c1)c1nn2c(C(F)(F)F)cc(-c3ccc(Br)o3)nc2c1Br	3.4	-0.4	9.0	16.9*	-0.5	0.5
O=C(COc1ccccc1Cl)Nc1ccc(N2CCN(C(=O)c3ccco3)CC2)cc1	1.6	-0.1	13.4	9.9*	0.0	6.8
O=C1NC(c2cccnc2)C(C(=O)c2cccs2)=C1O (centres undefined)	26.9	0.2	0.0	6.1*	-0.8	-12.2
COCCn1c(=N)c(C(=O)NCc2ccco2)cc2c(=O)n3ccccc3nc21	6.4	-0.1	-12.9	7.3*	0.2	-8.1
CCC(C)N(C(=O)c1csnn1)C(C(=O)NCc1ccc(F)cc1)c1ccco1 (centres undefined)	-4.7	1.0	-11.1	7.2*	1.0	3.5
O=C1OC2(CCCC2)OC(=O)C1=Cc1ccc(-c2ccc([N+](=O)[O-])cc2)o1	17.1	-0.1	-0.7	-0.6	.	.
CCC(=O)NC(c1nnc2n1CCN(Cc1ccc(OC)c(OC)c1OC)CC2)C(C)C (centres undefined)	-1.1	-0.1	-0.8	0.4	.	.
O=C(NCc1ccncc1)c1cnc2ccccc2n1	3.6	0.0	13.5	-0.7	.	.
Cc1nc2cnc(-c3ccsc3)cn2c1NC(=O)c1ccco1	-15.7	0.1	-0.1	2.7	.	.
Cc1cc(Br)ccc1NC(=O)NCc1noc2ccccc12	-0.1	-0.1	-3.7	6.1*	-1.0	5.6
O=C(OCc1ccccc1)/C(=C/c1c[nH]c2ccccc12)[N+](=O)[O-]	12.8	0.2	8.2	5.5*	-0.9	-2.4
COc1ccc(-c2nc(NCc3ccccc3)c3ncn(-c4ccccc4)c3n2)cn1	-1.0	-0.1	7.7	-0.8	.	.
